The values that follow come from PubChem BioAssay AID588742 (Southern Research Specialized Biocontainment Screening …, 2011).

Among all 1,800 compounds or so, about 410 (23%) were called active. A selection follows. Results with a measured potency or affinity are listed apart. Unmarked numbers belong to inactive results. The rule behind the calls is not given here.

This experiment is described as follows: viability of Vero cells under compound – cytotoxicity control for flavivirus capping enzyme inhibitors (AID 588742). As to conditions: cytotoxicity counter-screen; series mostly up to 40 µM; viability: at the top concentration. (In general: A counterscreen serves to expose hits that act by an unwanted route or on another target.)
Take `N#CC1C(=O)c2ccccc2C1c1ccccc1` (centres undefined): the “viability” value was 90.6%.
The result for `CCCCCCn1c(=O)c(-c2ccccc2)c(O)c2ccccc21` reads 102%; that for `COc1ccc(S(=O)(=O)CC(=O)c2cc3cc(Br)ccc3oc2=O)cc1`, 108%; that for `CCOc1ccc(/C=C/c2[nH]c(=O)[nH]c(=O)c2[N+](=O)[O-])cc1`, 118%.
Regarding `COc1ccc(OC)c(/C=C2\SC(=S)N(NS(=O)(=O)c3ccc(C)cc3)C2=O)c1`, the “viability” value was 97.1%.
For `O=C(CC(Nc1ccccc1Cl)C(=O)O)c1ccccc1` (centres undefined), the “viability” value is 122%.
The same measure for `CCCOC(=O)c1c(NC(=O)C2C3C=CC(C3)C2C(=O)O)sc2c1CCC(C)C2` (centres undefined): 106%.
The result for `N#CCC(=O)N/N=C/c1ccc(OCC(=O)Nc2ccc(F)cc2)cc1` reads 92.9%; that for `COC(=O)C1=C(C(=O)OC)C(c2ccccc2O)c2sc(=O)[nH]c2S1` (centres undefined), 104%; that for `O=c1[nH]c(/C=C\c2ccc(O)c(O)c2)nc(O)c1[N+](=O)[O-]`, 97.7%.
The same measure for `Cc1c(N=C2C=C(Br)C(=O)C(Br)=C2)c(=O)n(-c2ccccc2)n1C`: 93.4%; for `Cc1c(N2C(=O)/C(=C3\C(=O)N(CC(=O)O)c4ccccc43)SC2=S)c(=O)n(-c2ccccc2)n1C`: 108%.
`COc1ccccc1/C=C1\SC(=S)N(NS(=O)(=O)c2ccccc2)C1=O`: the “viability” value was 84.4%.
Consider `COc1ccc(S(=O)(=O)Nc2cc3c4c(c2)C(C)C(=O)N4CCC3)cc1OC` (centres undefined), for which the “viability” value is 95.1%.
With `CC(=O)N1CCN(c2ccc(NCc3cccc(C)c3)cc2)CC1`, the “viability” value is 94.1%.
Take `N#C/C(=C\c1ccc(C#N)cc1)C(=O)c1ccccc1`: the “viability” value is 105%.
The result for `O=C1C(=NO)CCc2ccccc21` reads 91.2%.
The same measure for `O=C1c2ccccc2C(=O)c2c1cccc2N(CCO)CCO`: 90.7%; for `CCn1c2ccccc2c2cc(NC(=O)c3ccc(Br)o3)ccc21`: 93%; for `CCCCCCSc1nc(O)c(C2OC(=O)c3c2ccc(OC)c3OC)c(=O)n1-c1ccccc1` (centres undefined): 96.6%.
Consider `c1cc2c(cc1NC1CCCCCC1)OCO2`, for which the “viability” value was 107%.
The same measure for `O=C(O)c1[nH]c2ccccc2c1C(c1cc(Cl)cc([N+](=O)[O-])c1O)c1c(C(=O)O)[nH]c2ccccc12`: 99.4%; for `O=C(O)c1cc(N/N=C/c2ccc(-c3ccccc3)cc2)ccc1Cl`: 101%.
The same measure for `O=C(O)CN1C(=O)/C(=C\c2ccccc2OCc2ccc(Cl)cc2)SC1=S`: 94.9%; for `O=C(O)CN1C(=O)/C(=C\c2ccccc2OCc2ccccc2)SC1=S`: 91%.
On to `O=C(O)CN1C(=O)/C(=C\c2cc([N+](=O)[O-])ccc2OCc2ccccc2Cl)SC1=S`, for which the “viability” value is 99.2%.
The same measure for `O=C(O)CCCN1C(=O)/C(=C\c2ccccc2OCc2ccccc2)SC1=S`: 100%; for `CC1=C/C(=C(\c2cc(C)c(O)c(Br)c2)c2ccccc2S(=O)(=O)O)C=C(Br)C1=O`: 80.3%.
Take `Cc1ccc(S(=O)(=O)N2CCC(C(=O)OC(C)C(=O)NC3CCCCC3C)CC2)cc1C` (centres undefined): the “viability” value was 91.4%.
The same measure for `CN(C)c1ccc2cc(S(=O)(=O)O)cc(O)c2c1`: 97.7%; for `Cc1nc2ccccc2c2oc(C(=O)Nc3ccc4c(c3)OCCO4)cc12`: 92%; for `O=[N+]([O-])c1ccc(S(=O)(=O)Nc2nc(-c3ccccc3)cs2)cc1`: 103%.
The result for `Cc1cc([N+](=O)[O-])ccc1N1C(=O)c2ccc(C(=O)Nc3ccccc3C(=O)O)cc2C1=O` reads 100%; that for `Nc1nn2c(-c3ccccc3)cc(=O)[nH]c2c1N=Nc1ccc(O)cc1`, 91.5%; that for `O=C(O)c1ccc(N=N/C(=N\Nc2ccc(C(=O)O)cc2)c2ccccc2)cc1`, 98.1%.
For the molecule `O=C(O)CN1C(=O)/C(=C2\C(=O)N(Cc3ccccc3Cl)c3ccccc32)SC1=S`, the “viability” value is 120%.
`Cc1c(N)cc(N)cc1C(=O)O`: the “viability” value is 105%.
The same measure for `Cc1ccc(C2c3sc(=O)[nH]c3SC3C(=O)NC(=O)C32)cc1` (centres undefined): 98.6%; for `COc1cccc(/C=C2\SC(=S)N(NS(=O)(=O)c3ccc(C)cc3)C2=O)c1OC`: 86.8%.
The result for `CC1(C)CC(=O)C(C(c2ccc(Br)cc2)C2C(=O)CC(C)(C)CC2=O)C(=O)C1` reads 96.5%.
`CC1=NN(Cc2ccccc2)C(=O)C1C(c1ccccc1)C(C#N)C#N` (centres undefined): the “viability” value is 88.9%.
The result for `CCOc1ccccc1NC(=O)CN1C(=O)COc2ccc(S(=O)(=O)N3CCOCC3)cc21` reads 101%; that for `Cc1cc(OCC(=O)NC2CCN(Cc3ccccc3)CC2)c2c(C)c(C)c(=O)oc2c1`, 101%.
The same measure for `O=C1ON=C(c2cccc([N+](=O)[O-])c2)/C1=C/c1ccc(O)cc1`: 80.4%.
The same measure for `O=C1/C(=C/c2ccc(C(=O)O)cc2)CCC/C1=C\c1ccc(C(=O)O)cc1`: 114%; for `O=C(O)c1cccc(N2C(=O)C=CC2=O)c1`: 107%.
For the molecule `Cc1ccc([C@H]2C(C(=O)O)=CC[C@@H](c3ccc(Cl)c(Cl)c3)N2S(=O)(=O)c2ccc(C)cc2)cc1`, the “viability” value is 84.2%.
The result for `O=C(COc1ccccc1/C=C\c1[nH]c(=O)[nH]c(=O)c1[N+](=O)[O-])Nc1ccccc1` reads 109%.
The same measure for `CCOC(=O)c1c2c(c(=S)n(-c3ccccc3)c1N)CCC2`: 82.2%.
Regarding `CCOC(=O)CC1=NN(c2ccccc2)C(=O)/C1=C\c1ccc(OC)cc1OC`, the “viability” value is 94.6%.
As for `O=S(=O)(Nc1nc(-c2sccc2Cl)cs1)c1cc(Cl)ccc1Cl`, the “viability” value was 99.7%.
The result for `Fc1cccc(Cl)c1CNc1ccc(N2CCCC2)cc1` reads 84.4%.
Regarding `CCN1C(=NCc2ccccc2)N[C@@H](c2ccccc2)[C@H](C(=O)OC)[C@H]1C`, the “viability” value is 97.6%.
The same measure for `O=C(Cc1ccc(Br)cc1)Nc1ccc2[nH]ncc2c1`: 90.6%; for `CN(CCO)c1cc(Sc2nc3ccccc3s2)c2nonc2c1[N+](=O)[O-]`: 98.6%.
Take `O=c1cc(-c2ccccc2)[nH]c2[nH]n(-c3ccccc3)c(=O)c12`: the “viability” value is 97%.
Consider `Cc1ccc(C)c(S(=O)(=O)Nc2ccccc2C(=O)Nc2ccc(S(=O)(=O)Nc3ncccn3)cc2)c1`, for which the “viability” value is 102%.
Consider `O=C(O)c1ccc(Cl)c(S(=O)(=O)Nc2ccccc2C(=O)Nc2ccc(Cl)cc2)c1`, for which the “viability” value was 94.1%.
The same measure for `CC(=C\c1ccccc1)/C=C1/SC(=S)N(C(C(=O)O)C(C)C)C1=O` (centres undefined): 99.2%.
The same measure for `Oc1ccc(/C=N/N2CCCCC2)c(O)c1O`: 96%; for `Cc1cc(C(=O)N/N=C/c2ccc(O)c(O)c2O)c(C)n1-c1ccccc1`: 85%.
The same measure for `Oc1cccc(/C=N/N=C/c2cccc(O)c2O)c1O`: 86.5%; for `CCN(CC)S(=O)(=O)c1cccc(C(=O)N/N=C/c2ccc(O)c(O)c2O)c1`: 99.8%; for `O=C1N=c2ccccc2=C1c1sc(=S)n(NC(=O)c2cccc(O)c2)c1O`: 99.3%.

In general, viability refers to a read-out of living cells in per cent, often relative to untreated cells.
